Screening results from PubChem.
HT1080-NT tox = kills 2HG-producing HT-1080-NT fibrosarcoma cells; HT-1080-NT fibrosarcoma viability, CellTiter-Glo ATP luminescence, 48 h; Potency, µM (doses to about 46.1 µM), for the others: at the top dose activity, negative = less viability, actives largely listed as cytotoxic; 1.6% of 360,000 active; AID 686970;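 also: NT is the 2HG producing partner of a matched IDH1 knockdown line; potency is read from the fitted curve at half-maximal effect; 0% = DMSO-treated cells and -100% = media-only wells without cells; nearly all actives have a fitted effect of over 55% in size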
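Compounds were tested in concentration-response format on HT-1080-NT cells for 48 hours at 37 degrees C. Cell viability came from CellTiter-Glo luminescence; curves were classified by r2, response magnitude and activity.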
IL-1B inflam inh = inhibitors of inflammasome signaling (IL-1 beta secretion). 4.7% of 360,000 active. THP-1 LPS/ATP IL-1B secretion, AlphaLISA, 16 h; stronger effect = lower value. AID 743279. activity change, % at 57.5 µM; in the data active = activity change below about -50%; inconclusive = mostly about -30% to -49%
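THP-1 cells pretreated 1 hr with compounds (up to 57.5 uM final), then stimulated with LPS (250 ng/mL final) plus ATP (1.25 mM final); secreted IL-1B measured by AlphaLISA after 16 hr, decreased signal indicating inhibition.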
TDP1 cell noCPT = qHTS for Inhibitors of human tyrosyl-DNA phosphodiesterase 1 (TDP1): qHTS in cells in absence of CPT; 15% of 420,000 active; DT40 Tdp1-/- hTDP1 cells, no CPT, ATP luminescence, 48 h; Potency, µM (top dose mostly 46.2 µM), inactives show at the top dose activity change, negative = growth inhibition, actives largely listed as inhibitors; AID 686978, 2013; also: potency is read from the fitted curve at half-maximal effect; nearly all actives have a fitted effect of over 55% in size
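Luminescent ATP content (CellTiter-Glo) served as the growth readout. Knockout chicken DT40 cells expressing human TDP1 were exposed to compounds without camptothecin for a minimum 48 hr at 37 °C.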
DT40 TDP1 CPT = growth inhibition of DT40 Tdp1-/-;hTDP1 cells with camptothecin (screen for TDP1 inhibitors); AID 686979; Potency, µM (series often up to 46.2 µM), for inactives: top-dose activity change, negative = growth inhibition, actives largely listed as inhibitors; chicken DT40 Tdp1-/-;hTDP1 cells + 20 nM CPT, ATP luminescence, 48 h; 12% of 420,000 active; also: potency is read from the fitted curve at half-maximal effect; nearly all actives have a fitted effect of over 55% in size
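Chicken DT40 Tdp1-/- cells complemented with human TDP1, 400 cells/well, exposed to compounds plus 20 nM camptothecin for at least 48 h at 37 C; viability read as ATP content by CellTiter-Glo luminescence.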
HT1080 IDH1KD tx = HT-1080 IDH1 knockdown cell toxicity (counter line). HT-1080 IDH1 knockdown viability, ATP luminescence, 48 h. Potency, µM (titrated, usually from 46.1 µM), for inactives: top-dose activity, negative = toxicity, usual class: cytotoxic. 2% of 360,000 active. AID 686971;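 also: potency is read from the fitted curve at half-maximal effect; 0% = DMSO wells and -100% = cell-free medium wells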
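Cytotoxicity counter-line: IDH1KD HT-1080, 48 h, CellTiter-Glo. Curves classed by r2, magnitude and activity.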
Numbers without * were called inactive; ? = inconclusive; . = no result shown; ! = not active in a repeat; [ ] = remark or other dose. Most compounds without a hit are left out; they make up all but 19% or so of the library. Unless noted, calls follow the shape of the dose curve; as a rule, active = well fitted curve in the direction sought with a large enough effect; inconclusive = small, poorly fitted or top-dose-only effect, or another doubt; inactive = no such curve, though single readings can be large; an effect the other way counts as inactive or inconclusive. Unless noted, % is scaled to controls: 0 for no effect and ±100 for the full control effect.

SMILES | HT1080-NT tox | IL-1B inflam inh | TDP1 cell noCPT | DT40 TDP1 CPT | HT1080 IDH1KD tx
CC(=O)C1=C(O)C(=CC=Cc2ccccc2)OC1=O | -9% | -2 | 16µM* | ? | -20%
COC(=O)c1ccc(Cn2c(SCc3cccc(C)c3)nc3ccncc32)cc1 | . | . | 16µM* | ? | .
Cc1[nH]c(=O)[nH]c(=O)c1NS(=O)(=O)c1ccccc1 | 19% | 2 | 5% | -10% | 17%
CCN(CC)C(=O)N1CCC(NC(=O)c2ccc(C(C)(C)C)cc2)CC1 | -7% | 0 | 23µM* | ? | -7%
CN(C)CCN1C(=O)c2ccccc2N(C)c2ccccc21 | . | . | ? | -24% | .
CC(C)Cn1cc(NC(=O)NCc2cccc(Cl)c2)c2ccccc2c1=O | . | . | ? | 26µM* | .
Cc1ccnc(NC(=O)CCCOc2cc(=O)n(C)c3ccccc23)c1 | ? | -76*! | ? | ? | ?
Nc1nonc1-n1nnc(C(=O)N/N=C/c2cc(Br)ccc2O)c1CNc1ccccc1 | ? | 69 | 8.2µM* | 8.2µM* | 23µM*
COc1cc2c(cc1OC)CN(C1CCCN(Cc3cc(Cl)ccc3O)C1)CC2 (centres undefined) | -1% | 0 | ? | 16µM* | -5%
COc1ccc(C(=O)Nc2cccc(-c3nc4ncccc4o3)c2C)cc1 | -1% | -18 | ? | -10% | 6%
COc1ccc(CN2C(=O)c3ccccc3C2c2nnnn2C(C)C)cc1 (centres undefined) | 18% | 23 | -28% | -18% | 16%
CCn1nc(NS(=O)(=O)c2ccccc2)c2cc3ccccc3nc21 | 0% | 42 | ? | 23µM* | 8%
Cc1cc(NC(=O)Cn2c(C)nc3ccccc3c2=O)ccc1Br | -9% | 29 | -5% | ? | -11%
COc1ccc(N2CCN(c3cc(C)c4ccc(C)cc4n3)CC2)cc1 | -23% | -12 | ? | ? | -6%
CC(C)c1ccc([C@@H]2O[C@H](CCc3ccccc3)Cc3[nH][nH]c(=O)c32)cc1 | 7% | -10 | ? | -29% | 7%
CN1CCN(c2nc(-c3ccccc3)nc3c2oc2ccccc23)CC1 | -2% | -3 | ? | ? | -2%
OCCNc1ncnc2c1sc1nc(N3CCOCC3)c3c(c12)CCC3 | -8% | -53* | 15µM* | ? | 7%
COc1ccc(N(C(=O)c2cccc(C)c2)S(=O)(=O)c2ccc(C)cc2)cc1 | . | . | ? | 18µM* | .
OCCCCCNc1ncnc2ccccc12 | -3% | 46 | 7.3µM* | 8.2µM* | -17%
CCOC(=O)c1ccc(CN(Cc2ccc(C)cc2)S(=O)(=O)c2cccc([N+](=O)[O-])c2)cc1 | 6% | 23 | ? | 4% | 10%
Cc1cccc(OC(=O)CSc2nnc(CNC(=O)c3ccccc3)o2)c1C | . | . | -8% | -10% | .
CCN(c1ccccc1)S(=O)(=O)c1cc2c(cc1C)NC(=O)CO2 | 9% | 23 | -11% | -1% | -1%
CC(C)(CSc1ncccn1)NS(=O)(=O)c1ccccc1 | 0% | -2 | -10% | -3% | 4%
Cc1ccc(N(C)C(=O)c2cc(S(=O)(=O)N3CCCC3)cn2C)cc1 | -11% | -24 | -26% | -29% | -3%
FC(F)(F)c1ccc(CN2C[C@@H]3C(c4ccc(Cl)nc4)C4(c5cccnc5)CC3(C4)[C@H]2c2ccccc2)cc1 (some centres undefined) | ? | -12 | 16µM* | ? | ?
SMILES | HT1080-NT tox | IL-1B inflam inh | TDP1 cell noCPT | DT40 TDP1 CPT | HT1080 IDH1KD tx
CC(/C=N/Nc1nnc2c(n1)[nH]c1ccccc12)=C\c1ccco1 | 7% | 31 | ? | 26µM* | -1%
COc1ccc(NC(=O)Cc2nnc(SCC(=O)c3ccc(F)cc3)n2C)cc1 | 15% | 0 | 5% | 8% | 1%
CCOC(=O)[C@]12CCCC=C1N(CCc1ccc(OC)c(OC)c1)C(=O)[C@H](CC(=O)NCC13CC4CC(CC(C4)C1)C3)C2 | -21% | -20 | 16µM* | 15µM* | ?
Cc1ccc(S(=O)(=O)N2CCOCC2)cc1NC(=O)COC(=O)CCOc1ccc(C(C)(C)C)cc1 | -2% | -2 | ? | -25% | -9%
COc1ccccc1NC(=S)NNC(=S)Nc1ccc(OC(F)F)cc1 | -7% | -86* | 21µM* | ? | ?
CC1(C(=O)N2CCC(CC3CC(c4ccc(Cl)cc4)=NO3)(C(=O)NCC3CCCCC3)CC2)CC1 (centres undefined) | 1% | ? | ? | ? | -10%
COc1ccc(NC(=O)COc2cc(C)cc(C)c2)cc1S(=O)(=O)N1CCCCC1 | ? | -8 | 8.2µM* | 7.3µM* | ?
Cc1ccc(NS(=O)(=O)c2cc3[nH]c(=O)c(=O)[nH]c3cc2C)cc1N(C)C | . | . | 0% | 0% | .
COc1ccccc1-c1cc(-c2ccc(O)cc2)nc(N)c1C#N | 0% | -7 | ? | ? | -3%
O=C(CN1C(=O)c2cccc3cccc1c23)NC1CCCCC1 | 4% | 55 | -4% | 11% | 18%
Cc1cccc(Cn2c(SCc3ccc(C(=O)NCc4ccccc4F)cc3)nc3cccnc32)c1 | . | . | 21µM* | ? | .
CC1(C)Cc2c(c(N3CCOCC3)nc3sc4c(NCc5ccco5)nnnc4c23)CS1 | -18% | -60* | 18µM* | 21µM* | -23%
Nc1nc2ccccc2cc1C(=O)NCc1ccc(-c2ccccc2)cc1 | ? | 10 | 0.16µM* | 1µM* | 1.3µM*
CCn1c(SCC(=O)Nc2nc(-c3ccc(C)cc3)cs2)nnc1-c1ccccc1O | ? | -51* | ? | ? | ?
O=C(Cn1nc2ccccc2n1)N1CCOc2ccc(CN3CCc4sccc4C3)cc2C1 | . | . | -24% | -5%[9.04 µM] | .
COc1cc2c(cc1O)CCN(C(=O)CSc1nncn1C)[C@@H]2C | 16% | 18 | 4% | -15% | -2%
COc1ccc(N2C(=O)CC(Sc3nc(C)cc(C)n3)C2=O)cc1OC (centres undefined) | 3% | 17 | 13% | -12% | 1%
Cc1ccc(NC(=S)N(CCCN2CCC(C)CC2)Cc2ccco2)cc1C | -9% | -78* | ? | ? | -25%
CCOc1[nH]c(/N=C/c2ccccc2)c(C#N)c1C#N | . | . | -25% | 6.3µM* | .
O=C(CNC(=O)c1ccc(F)cc1)OCc1cc(=O)n2nc(C3CC3)sc2n1 | . | . | -1% | -15% | .
N#Cc1c(NC(=O)c2ccc(Cn3cc(Br)cn3)o2)sc2c1CCCCC2 | -17% | -28 | -17% | ? | -27%
COc1ccc(OC)c(-c2csc(NC(=O)Cc3ccc(F)cc3)n2)c1 | ? | -69* | ? | -1% | ?
